According to publication PMC8384837, “Expanding the binding specificity for RNA recognition by a PUF domain”:

Legend:
Experiment in all cases: yeast three-hybrid, YBZ-1, SC-Leu-His + 0.5 mM 3-AT, 4 days
Conditions in all cases: tags: N-Gal4 AD-HA kept; label: inside an RPR1-promoter hybrid RNA with tandem MS2 sites; ssRNA
PUM1 PUF domain R3-LFR = PUM1 PUF domain R3-LFR (Homo sapiens, UniProt Q14671 828-1176, C935L;R936F;Q939R)
Procedure, shortened: (§1)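 Pumilio-1 PUF domain libraries, randomized at the three base-contacting residues of each repeat, were co-expressed with matching RNA elements from a centromeric plasmid in strain YBZ-1, which carries a LexA–MS2 coat fusion and a HIS3 reporter. Transformants grew for four days on SC-Leu (input) or on SC-Leu-His + 0.5 mM 3-AT (selection), and the repeat regions were PCR-amplified and Illumina-sequenced. The interaction score is the log change in variant frequency from input to selection. That logarithm is base 2, with a pseudocount of 1 where a variant was absent.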

PUM1 PUF domain R3-LWD = PUM1 PUF domain R3-LWD (Homo sapiens, UniProt Q14671 828-1176, C935L;R936W;Q939D)
Sequence of PUM1 PUF domain R3-LWD (Q14671 828-1176 C935L/R936W/Q939D): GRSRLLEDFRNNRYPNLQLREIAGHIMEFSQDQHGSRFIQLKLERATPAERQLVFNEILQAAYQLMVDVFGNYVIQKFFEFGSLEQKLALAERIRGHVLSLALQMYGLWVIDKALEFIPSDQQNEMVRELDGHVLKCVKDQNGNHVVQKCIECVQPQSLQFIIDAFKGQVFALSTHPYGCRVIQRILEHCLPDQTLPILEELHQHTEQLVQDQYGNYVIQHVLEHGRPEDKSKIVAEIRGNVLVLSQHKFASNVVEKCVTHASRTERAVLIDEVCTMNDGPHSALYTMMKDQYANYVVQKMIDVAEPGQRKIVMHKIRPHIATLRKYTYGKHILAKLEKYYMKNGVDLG
Procedure, shortened: as §1

PUM1 PUF domain R3-RPV = PUM1 PUF domain R3-RPV (Homo sapiens, UniProt Q14671 828-1176, C935R;R936P;Q939V)
Sequence of PUM1 PUF domain R3-RPV (Q14671 828-1176 C935R/R936P/Q939V): as the sequence (Q14671 828-1176 C935L/R936W/Q939D) above, with L108R, W109P, D112V counted along it
Procedure, shortened: as §1

PUM1 PUF domain R3-PWA = PUM1 PUF domain R3-PWA (Homo sapiens, UniProt Q14671 828-1176, C935P;R936W;Q939A)
Sequence of PUM1 PUF domain R3-PWA (Q14671 828-1176 C935P/R936W/Q939A): as the sequence (Q14671 828-1176 C935L/R936W/Q939D) above, with L108P, D112A counted along it
Procedure, shortened: as §1

PUM1 PUF domain R1-RSS = PUM1 PUF domain R1-RSS (Homo sapiens, UniProt Q14671 828-1176, S863R;R864S;Q867S)
Procedure, shortened: as §1

PUM1 PUF domain R8-PWN = PUM1 PUF domain R8-PWN (Homo sapiens, UniProt Q14671 828-1176, N1122P;Y1123W;Q1126N)
Procedure, shortened: as §1

PUM1 PUF domain R8-KWC = PUM1 PUF domain R8-KWC (Homo sapiens, UniProt Q14671 828-1176, N1122K;Y1123W;Q1126C)
Sequence of PUM1 PUF domain R8-KWC (Q14671 828-1176 N1122K/Y1123W/Q1126C): as the sequence (Q14671 828-1176 C935L/R936W/Q939D) above, with L108C, W109R, D112Q, N295K, Y296W, Q299C counted along it
Procedure, shortened: as §1

PUM1 PUF domain R4-GMG = PUM1 PUF domain R4-GMG (Homo sapiens, UniProt Q14671 828-1176, N971G;H972M;Q975G)
Procedure, shortened: as §1

PUM1 PUF domain R4-VNG = PUM1 PUF domain R4-VNG (Homo sapiens, UniProt Q14671 828-1176, N971V;H972N;Q975G)
Procedure, shortened: as §1

PUM1 PUF domain R4-AMA = PUM1 PUF domain R4-AMA (Homo sapiens, UniProt Q14671 828-1176, N971A;H972M;Q975A)
Sequence of PUM1 PUF domain R4-AMA (Q14671 828-1176 N971A/H972M/Q975A): as the sequence (Q14671 828-1176 C935L/R936W/Q939D) above, with L108C, W109R, D112Q, N144A, H145M, Q148A counted along it
Procedure, shortened: as §1

PUM1 PUF domain R4-FNH = PUM1 PUF domain R4-FNH (Homo sapiens, UniProt Q14671 828-1176, N971F;H972N;Q975H)
Sequence of PUM1 PUF domain R4-FNH (Q14671 828-1176 N971F/H972N/Q975H): as the sequence (Q14671 828-1176 C935L/R936W/Q939D) above, with L108C, W109R, D112Q, N144F, H145N, Q148H counted along it
Procedure, shortened: as §1

PUM1 PUF domain R5-PFP = PUM1 PUF domain R5-PFP (Homo sapiens, UniProt Q14671 828-1176, C1007P;R1008F;Q1011P)
Procedure, shortened: as §1

PUM1 PUF domain R5-TRL = PUM1 PUF domain R5-TRL (Homo sapiens, UniProt Q14671 828-1176, C1007T;Q1011L)
Procedure, shortened: as §1

PUM1 PUF domain R3-PYL = PUM1 PUF domain R3-PYL (Homo sapiens, UniProt Q14671 828-1176, C935P;R936Y;Q939L)
Procedure, shortened: as §1

PUM1 PUF domain R6-THR = biological target: T1, PUM1 PUF domain R6-THR (Homo sapiens, UniProt Q14671 828-1176, N1043T;Y1044H;Q1047R)
T1 sequence: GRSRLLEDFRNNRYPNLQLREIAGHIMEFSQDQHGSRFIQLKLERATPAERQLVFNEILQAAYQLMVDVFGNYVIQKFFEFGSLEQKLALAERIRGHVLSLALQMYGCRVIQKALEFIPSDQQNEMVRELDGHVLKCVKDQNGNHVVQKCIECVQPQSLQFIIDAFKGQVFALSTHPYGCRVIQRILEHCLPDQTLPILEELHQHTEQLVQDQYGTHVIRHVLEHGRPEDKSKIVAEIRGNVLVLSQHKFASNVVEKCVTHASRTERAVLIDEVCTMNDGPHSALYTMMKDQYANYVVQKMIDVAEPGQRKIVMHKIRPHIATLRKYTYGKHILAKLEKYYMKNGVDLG
Procedure, shortened: as §1

PUM1 PUF domain R5-KRM = PUM1 PUF domain R5-KRM (Homo sapiens, UniProt Q14671 828-1176, C1007K;Q1011M)
Sequence of PUM1 PUF domain R5-KRM (Q14671 828-1176 C1007K/Q1011M): as the sequence (Q14671 828-1176 C935L/R936W/Q939D) above, with L108C, W109R, D112Q, C180K, Q184M counted along it
Procedure, shortened: as §1

PUM1 PUF domain R3-FRD = PUM1 PUF domain R3-FRD (Homo sapiens, UniProt Q14671 828-1176, C935F;Q939D)
Procedure, shortened: as §1

PUM1 PUF domain R3-FQC = PUM1 PUF domain R3-FQC (Homo sapiens, UniProt Q14671 828-1176, C935F;R936Q;Q939C)
Sequence of PUM1 PUF domain R3-FQC (Q14671 828-1176 C935F/R936Q/Q939C): as the sequence (Q14671 828-1176 C935L/R936W/Q939D) above, with L108F, W109Q, D112C counted along it
Procedure, shortened: as §1

PUM1 PUF domain R1-QYK = PUM1 PUF domain R1-QYK (Homo sapiens, UniProt Q14671 828-1176, S863Q;R864Y;Q867K)
Sequence of PUM1 PUF domain R1-QYK (Q14671 828-1176 S863Q/R864Y/Q867K): as the sequence (Q14671 828-1176 C935L/R936W/Q939D) above, with S36Q, R37Y, Q40K, L108C, W109R, D112Q counted along it
Procedure, shortened: as §1

PUM1 PUF domain R5-SNS = PUM1 PUF domain R5-SNS (Homo sapiens, UniProt Q14671 828-1176, C1007S;R1008N;Q1011S)
Sequence of PUM1 PUF domain R5-SNS (Q14671 828-1176 C1007S/R1008N/Q1011S): as the sequence (Q14671 828-1176 C935L/R936W/Q939D) above, with L108C, W109R, D112Q, C180S, R181N, Q184S counted along it
Procedure, shortened: as §1

With “GGCUAGAACUAGUGGAUCCCCCGGCGCCCGGCGGCUCGAGCCCGGGUAAGUGUAAUUAGUCUGCAUGCCGCCGGGCGCCAUGCCUGCAGGUCGACUCUAGAAAACAUG” as the sequence, how does the binding signal (PUM1 PUF domain R3-LFR) read?
Its binding signal is 5 log2 enrichment (interaction score).

And the binding signal (PUM1 PUF domain R3-LWD)?
Its binding signal is 1.73 log2 enrichment (interaction score).

What about the binding signal (PUM1 PUF domain R3-RPV) of the same sequence?
The binding signal was 2.55 log2 enrichment (interaction score).

What about the binding signal (PUM1 PUF domain R3-PWA) of the same sequence?
The binding signal was 2.19 log2 enrichment (interaction score).

For “GGCUAGAACUAGUGGAUCCCCCGGCGCCCGGCGGCUCGAGCCCGGGUAAGUGUAAAUGGUCUGCAUGCCGCCGGGCGCCAUGCCUGCAGGUCGACUCUAGAAAACAUG”, which binding signal (PUM1 PUF domain R1-RSS) is on record?
Its binding signal is 2.55 log2 enrichment (interaction score).

“GGCUAGAACUAGUGGAUCCCCCGGCGCCCGGCGGCUCGAGCCCGGGUAAGUGUAAAUUGUCUGCAUGCCGCCGGGCGCCAUGCCUGCAGGUCGACUCUAGAAAACAUG” was tested. Which binding signal (PUM1 PUF domain R1-RSS) did it give?
Its binding signal is 3.21 log2 enrichment (interaction score).

“GGCUAGAACUAGUGGAUCCCCCGGCGCCCGGCGGCUCGAGCCCGGGUAAGCGUAAAUAGUCUGCAUGCCGCCGGGCGCCAUGCCUGCAGGUCGACUCUAGAAAACAUG” was tested. Which binding signal (PUM1 PUF domain R8-PWN) did it give?
The binding signal was 3.44 log2 enrichment (interaction score).

What about the binding signal (PUM1 PUF domain R8-KWC) of the same sequence?
The binding signal was 4.87 log2 enrichment (interaction score).

Which results are given for “GGCUAGAACUAGUGGAUCCCCCGGCGCCCGGCGGCUCGAGCCCGGGUAAGUGUAUAUAGUCUGCAUGCCGCCGGGCGCCAUGCCUGCAGGUCGACUCUAGAAAACAUG”?
binding signal (PUM1 PUF domain R4-GMG): 2.85 log2 enrichment (interaction score); binding signal (PUM1 PUF domain R4-VNG): 2.54 log2 enrichment (interaction score); binding signal (PUM1 PUF domain R4-AMA): 2.78 log2 enrichment (interaction score); binding signal (PUM1 PUF domain R4-FNH): 5.93 log2 enrichment (interaction score)

With “GGCUAGAACUAGUGGAUCCCCCGGCGCCCGGCGGCUCGAGCCCGGGUAAGUGUACAUAGUCUGCAUGCCGCCGGGCGCCAUGCCUGCAGGUCGACUCUAGAAAACAUG” as the sequence, how does the binding signal (PUM1 PUF domain R4-AMA) read?
The binding signal was 1.77 log2 enrichment (interaction score).

With “GGCUAGAACUAGUGGAUCCCCCGGCGCCCGGCGGCUCGAGCCCGGGUAAGUGUAAAUAGUCUGCAUGCCGCCGGGCGCCAUGCCUGCAGGUCGACUCUAGAAAACAUG” as the sequence, how does the binding signal (PUM1 PUF domain R5-PFP) read?
The binding signal was 4.69 log2 enrichment (interaction score).

What about the binding signal (PUM1 PUF domain R5-TRL) of the same sequence?
The binding signal was 3.3 log2 enrichment (interaction score).

And the binding signal (PUM1 PUF domain R3-PYL)?
Its binding signal is 5.55 log2 enrichment (interaction score).

What about the binding signal (PUM1 PUF domain R4-GMG) of the same sequence?
The binding signal was 1.25 log2 enrichment (interaction score).

What about the binding signal (PUM1 PUF domain R3-LFR) of the same sequence?
The binding signal was 1.74 log2 enrichment (interaction score).

What about the binding signal (PUM1 PUF domain R6-THR) of the same sequence?
The binding signal was 3.12 log2 enrichment (interaction score).

And the binding signal (PUM1 PUF domain R4-AMA)?
The binding signal was 2.2 log2 enrichment (interaction score).

What about the binding signal (PUM1 PUF domain R5-KRM) of the same sequence?
Its binding signal is 2.19 log2 enrichment (interaction score).

What about the binding signal (PUM1 PUF domain R3-PWA) of the same sequence?
The binding signal was 4.48 log2 enrichment (interaction score).

What does the source list for “GGCUAGAACUAGUGGAUCCCCCGGCGCCCGGCGGCUCGAGCCCGGGUAAGUGUAAGUAGUCUGCAUGCCGCCGGGCGCCAUGCCUGCAGGUCGACUCUAGAAAACAUG”?
binding signal (PUM1 PUF domain R3-LFR): 5.96 log2 enrichment (interaction score); binding signal (PUM1 PUF domain R3-FRD): 5.68 log2 enrichment (interaction score); binding signal (PUM1 PUF domain R3-LWD): 4.02 log2 enrichment (interaction score); binding signal (PUM1 PUF domain R3-FQC): 3.36 log2 enrichment (interaction score); binding signal (PUM1 PUF domain R3-PWA): 0.42 log2 enrichment (interaction score)

How did the binding signal (PUM1 PUF domain R1-RSS) turn out when “GGCUAGAACUAGUGGAUCCCCCGGCGCCCGGCGGCUCGAGCCCGGGUAAGUGUAAAUCGUCUGCAUGCCGCCGGGCGCCAUGCCUGCAGGUCGACUCUAGAAAACAUG” was run?
Its binding signal is 3.93 log2 enrichment (interaction score).

And the binding signal (PUM1 PUF domain R1-QYK)?
The binding signal was 6.38 log2 enrichment (interaction score).

“GGCUAGAACUAGUGGAUCCCCCGGCGCCCGGCGGCUCGAGCCCGGGUAAGUGUUAAUAGUCUGCAUGCCGCCGGGCGCCAUGCCUGCAGGUCGACUCUAGAAAACAUG” was tested. Which binding signal (PUM1 PUF domain R5-TRL) did it give?
The binding signal was 2.18 log2 enrichment (interaction score).

And the binding signal (PUM1 PUF domain R5-SNS)?
Its binding signal is 3.23 log2 enrichment (interaction score).

What about the binding signal (PUM1 PUF domain R5-KRM) of the same sequence?
The binding signal was 3.73 log2 enrichment (interaction score).
